Screening results as filed in PubChem BioAssay.
POLI inh: inhibitors of human DNA polymerase iota; AID 588590; Pol iota fluorescent replication assay, 10 min; 1% of 390,000 active; Q9UNA4; Potency, µM (series often up to 115 µM), most hits filed as inhibitors
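Pol iota at 10 nM preincubated 15 min with compounds at room temperature; reaction started with fluorescent substrate, 50 nM final. Fluorescence read kinetically at 0 and 10 min; buffer-only wells as negative control.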
Pol eta inh-1: inhibitors of human DNA polymerase eta; Q9Y253; recombinant Pol eta, fluorescent DNA replication assay; Potency, µM (doses to about 114 µM), most hits filed as inhibitors; 1.2% of 390,000 active
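Pol eta (10 nM) was preincubated with compounds for 15 min at room temperature, after which fluorescent replication substrate (50 nM final) was added to start the reaction. Fluorescence was read kinetically at 0 and 10 min.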
Pol kappa inh-1: DNA polymerase kappa (human) inhibition. Q9UBT6. 0.53% of 400,000 active. purified Pol kappa, fluorescent DNA synthesis assay, 10 min. Potency, µM (highest dose often 107 µM), usual class: inhibitors
Target sequence (Q9UBT6 whole entry, looked up): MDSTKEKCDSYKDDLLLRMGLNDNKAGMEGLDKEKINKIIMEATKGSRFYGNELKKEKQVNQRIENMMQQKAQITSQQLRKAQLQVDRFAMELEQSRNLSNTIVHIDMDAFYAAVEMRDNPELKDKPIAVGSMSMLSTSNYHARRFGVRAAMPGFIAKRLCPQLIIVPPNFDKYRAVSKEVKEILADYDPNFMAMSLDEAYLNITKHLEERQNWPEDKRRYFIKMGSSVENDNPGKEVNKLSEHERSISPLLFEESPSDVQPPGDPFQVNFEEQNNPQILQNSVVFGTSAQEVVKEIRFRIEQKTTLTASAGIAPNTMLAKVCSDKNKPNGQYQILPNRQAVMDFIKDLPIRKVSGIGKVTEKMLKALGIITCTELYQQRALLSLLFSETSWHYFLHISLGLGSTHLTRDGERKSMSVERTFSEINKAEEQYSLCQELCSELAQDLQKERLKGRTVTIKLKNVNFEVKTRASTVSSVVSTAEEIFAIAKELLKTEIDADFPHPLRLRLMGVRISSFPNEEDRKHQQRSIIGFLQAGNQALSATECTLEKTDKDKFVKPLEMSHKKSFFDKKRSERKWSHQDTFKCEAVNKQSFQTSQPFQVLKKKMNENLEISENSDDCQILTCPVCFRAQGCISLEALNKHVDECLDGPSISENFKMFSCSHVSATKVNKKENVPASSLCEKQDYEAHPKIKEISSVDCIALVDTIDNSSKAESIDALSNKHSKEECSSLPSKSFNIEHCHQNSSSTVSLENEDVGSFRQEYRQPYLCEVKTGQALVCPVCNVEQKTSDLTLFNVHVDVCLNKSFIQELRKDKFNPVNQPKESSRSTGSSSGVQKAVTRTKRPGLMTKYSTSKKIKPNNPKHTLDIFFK
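Inhibition of 10 nM Pol kappa is measured by a fluorescent read-out at 0 and 10 min following addition of 50 nM substrate (final), with a 15-min room-temperature compound preincubation.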
TDP1 inh: inhibitors of human tyrosyl-DNA phosphodiesterase TDP1; Q9NUW8; Potency, µM (doses to about 130 µM), actives largely listed as inhibitors; recombinant TDP1, AlphaScreen DNA substrate cleavage; 0.28% of 350,000 active; further: nearly all actives have a fitted effect of over 40% in size
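Steps: enzyme plus compound, 15 min RT; add biotin/phosphotyrosine-FITC oligonucleotide (15 nM final), react 5 min; add donor/acceptor beads (10 ug/ml final), 10 min; read AlphaScreen. Tdp1 at 1 nM final.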
POLB inh: blocks human DNA polymerase beta activity | Potency, µM (titrated, usually from 114 µM), usual class: inhibitors | 1.3% of 340,000 active | Pol beta primer extension/strand displacement, fluorescence kinetic | AID 485314 | P06746
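Pol beta (10 nM) and compounds were preincubated 15 min at room temperature, then 50 nM substrate (final) started primer extension/strand displacement. Reads were taken at 0 and 10 min; concentration-response data were fitted to a four-parameter Hill equation.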
GALK inh confirm: confirmation of human galactokinase (GALK) inhibitors | shares compounds with Pol eta inh-1 | purified GALK, Kinase-Glo ATP depletion luminescence | Potency, µM (titrated, usually from 115 µM), actives largely listed as inhibitors | 70% of 150 active
Redox cycling: generates H2O2 by redox cycling, flagging GALK artifacts; shares compounds with Pol eta inh-1; Phenol red-HRP H2O2 redox cycling, absorbance 600 nm; Potency, µM (doses to about 115 µM), most hits filed as inhibitors; 40% of 150 active; AID 2035
HEK293 viability: HEK-293 cytotoxicity, GALK inhibitor secondary; AID 2547; HEK-293 viability, ATP luminescence (CellTiter-Glo), 24/48 h; shares compounds with Pol eta inh-1; 10% of 170 active; Potency, µM (doses to about 46.1 µM), actives largely listed as inhibitors
Pol kappa inh-2: Pol kappa (human) inhibition, cherry-pick confirmation. AID 720501. 76% of 920 active. shares compounds with Pol eta inh-1. purified Pol-kappa, fluorescent strand-displacement substrate. Potency, µM, most hits filed as inhibitors
Pol eta inh-2: confirmation of human DNA polymerase eta inhibitors; shares compounds with Pol eta inh-1; Pol eta primer extension, TAMRA/BHQ fluorescence, 10 min; Potency, µM, hits mostly inhibitors; 64% of 2,600 active; AID 720502
A number is an active result; i = inactive; ? = inconclusive; nt = not tested or not shown; [ ] = remark or other dose. Shown are actives, neighbours in structure and some others; about 2.4% of the full set was active somewhere. The call rests on the fitted dose curve; in most records, active means well fitted curve in the direction sought with a large enough effect; inconclusive means small, poorly fitted or top-dose-only effect, or another doubt; inactive means no such curve, though single readings can be large; an effect the other way counts as inactive or inconclusive.

SMILES | POLI inh | Pol eta inh-1 | Pol kappa inh-1 | TDP1 inh | POLB inh | Pol eta inh-2 | others
CSc1ccc(C(c2c(C)[nH][nH]c2=O)c2c(C)[nH][nH]c2=O)cc1 | ? | i | i | i | i | nt
O=C(O)COc1ccc(C(=O)c2cccs2)c(Cl)c1Cl | nt | nt | i[19.4 µM] | i | nt | nt
O=C(O)c1cc(NS(=O)(=O)c2ccc(NCc3ccccc3)c([N+](=O)[O-])c2)cc(C(=O)O)c1 | i | 15.8µM | i | nt | i | nt | Pol kappa inh-2=?
CC(=O)Oc1cc(C(=O)OCC(=O)N2CCc3ccccc3C2)cc(OC(C)=O)c1OC(C)=O | ? | 7.08µM | 39.8µM | nt | nt | ? | Pol kappa inh-2=16.8
Cc1snc(S(=O)(=O)/C(C#N)=N/Nc2ccc(C(F)(F)F)cc2)c1C#N | i | i | i | i | i | nt | GALK inh confirm=37.5µM;Redox cycling=i;HEK293 viability=i
CSc1ccc(/C=C2\C(=N)N3N=C(CC(=O)N4CCCCC4)SC3=NC2=O)cc1 | ? | 44.7µM | 89.1µM | i | ? | nt | Pol kappa inh-2=67
O=C(COc1ccccc1)N/N=C/c1sc(=O)n(Cc2cccc(C(=O)O)c2)c1Cl | ? | 22µM | i | i | i | 34
CCCCN(C)C(=O)c1cc2cc3ccc(OC)cc3nc2s1 | i | i | i | i | i | nt
Cc1nc(Nc2nc3ccccc3o2)nc2c1C(=O)CC(C)(C)C2 | nt | nt | nt | nt | nt | nt | HEK293 viability=i
COc1ccc(-c2nc(CS(=O)CC(=O)NCc3ccco3)c(C)o2)cc1 (stereo not drawn) | i | i | i | i | i | nt
Cc1ccc(-n2nc3ccc(NC(=O)/C=C/c4ccco4)cc3n2)cc1 | 25µM | ? | ? | nt | 32µM | ?
O=c1c(O[C@H]2O[C@@H](CO)[C@H](O)[C@@H](O)[C@@H]2O)c(-c2ccc(O)cc2)oc2cc(O)cc(O)c12 | i | ? | i | i | nt | nt
COC(=O)C1C(c2ccccc2)C(C(=O)OCc2ccco2)C1c1ccccc1 (stereo not drawn) | i | i | i | i | i | nt
CC[C@H](C)[C@H](NC(=O)[C@H](Cc1ccc(O)cc1)NC(=O)[C@H](Cc1cnc[nH]1)NC(=O)[C@H](CCCNC(=N)N)NC(=O)[C@H](CC(C)C)NC(=O)[C@H](C)NC(=O)[C@H](CO)NC(=O)[C@H](Cc1ccc(O)cc1)NC(=O)[C@H](Cc1ccc(O)cc1)NC(=O)[C@H](CCCNC(=N)N)NC(=O)[C@H](C)NC(=O)[C@H](CCSC)NC(=O)[C@H](CC(=O)O)NC(=O)[C@H](CCC(=O)O)NC(=O)[C@H](C)NC(=O)[C@@H]1CCCN1C(=O)[C@H](C)NC(=O)[C@H](CC(=O)O)NC(=O)[C@H](CCC(=O)O)NC(=O)CNC(=O)[C@@H]1CCCN1C(=O)[C@H](CC(N)=O)NC(=O)[C@H](CC(=O)O)NC(=O)[C@@H]1CCCN1C(=O)[C@H](CCCCN)NC(=O)[C@H](CO)NC(=O)[C@@H]1CCCN1C(=O)[C@@H](N)Cc1ccc(O)cc1)C(=O)N[C@@H](CC(N)=O)C(=O)N[C@@H](CC(C)C)C(=O)N[C@H](C(=O)N[C@H](C(=O)N[C@@H](CCCNC(=N)N)C(=O)N[C@@H](CCC(N)=O)C(=O)N[C@@H](CCCNC(=N)N)C(=O)N[C@@H](Cc1ccc(O)cc1)C(N)=O)[C@@H](C)O)[C@@H](C)CC | nt | nt | i | i | nt | nt
O=C(Nc1cccc(Cl)c1)c1c(NC(=O)C(F)(F)F)sc2c1CCCC2 | ? | 25.1µM | i | i[12.3 µM] | ? | ?
CCSc1nnc(NC(=O)C2CC=CCC2C(=O)O)s1 (stereo not drawn) | ? | 20µM | i | 56.2µM | 31.6µM | ?
CCCCN(CC)C(=O)CCNS(=O)(=O)c1ccc2c(c1)c(=O)n(C)c(=O)n2C | i | i | i | i | i | nt
O=C(CCCCCn1c(=O)[nH]c2ccccc2c1=O)NCCc1ccccc1 | i | i | i | i | i | nt
COCO[C@H]([C@@H](C)C=C(Br)Br)[C@@H](C)COCc1ccc(OC)cc1 | i | nt | i | i | nt | nt
CCc1ccc2oc(-c3ccc(C)c(NC(=O)COc4ccccc4Cl)c3)nc2c1 | i | nt | i | nt | nt | nt
Cc1cc(C)nc(NN2C(=O)/C(=C/c3ccc(O)cc3)SC2=S)n1 | 32µM | ? | i | i | ? | 76
Cc1ccccc1NS(=O)(=O)c1ccc2[nH]cc(C(=O)NC(C)c3ccccc3)c(=O)c2c1 (stereo not drawn) | ? | 25µM | i | ? | 40µM | ?
CC1CCC2(C1)N=C(Nc1nc3ccccc3o1)NC1=C2C(=O)CCC1 (stereo not drawn) | nt | nt | nt | i | nt | nt | HEK293 viability=?
Clc1ccc[n+](CCCCC[n+]2cccc(Cl)c2)c1 | i | nt | i | nt | nt | nt
COc1ccc(C(=O)Nc2nc(-c3nnn(-c4ccc(C(C)C)cc4)c3C)ns2)cc1 | i | i | i | i | i | nt
SMILES | POLI inh | Pol eta inh-1 | Pol kappa inh-1 | TDP1 inh | POLB inh | Pol eta inh-2 | others
Cc1cccc(-c2nc(CCNC(=O)c3ccccc3Br)cs2)c1 | i | i | i | i | i | nt
CCOc1cc(/C=C2\CCCC(C(=O)C(F)(F)F)=C2O)ccc1O | i | ? | i | i | 50µM | nt | Pol kappa inh-2=75
O=C(NC1(O)C(=O)c2ccccc2C1=O)c1ccccc1 | 6.3µM | 32µM | i | i | i | nt | GALK inh confirm=24µM;Redox cycling=11µM;HEK293 viability=i
CCn1c(/C=C/c2ccc(O)c(O)c2)nc2ccccc2c1=O | ? | 14.1µM | 79.4µM | i | 22.4µM | 67.5
CCOC(=O)C1=C(COC(=O)c2ccc([N+](=O)[O-])s2)NC(=O)NC1C (stereo not drawn) | 50.1µM | 39.8µM | ? | i | nt | ?
CC1(C)CC(=O)C2=C(C1)NC(Nc1nc3ccccc3o1)=NC21CCCCC1 | i | i | i | i | i | nt | HEK293 viability=i
CCc1ccc(NC(=O)c2ccc(Cn3nc(N4CCN(c5ccccc5)CC4)ccc3=O)o2)cc1 | ? | 20µM | i | i | ? | ? | Pol kappa inh-2=?
COc1ccc(Cn2c(C(=O)O)c(CNCCc3cccs3)c3ccc(C)cc32)cc1 | i | i | i | i | i | nt
CCN(CCCNC(=O)c1ccc(Sc2ccc(Cl)cc2)c(NC(C)=O)c1)c1ccccc1 | i | i | i | i | i | nt
CCOc1ccccc1N1CCN(CC(=O)N(C2CCCC2)C2CCS(=O)(=O)C2)CC1 (stereo not drawn) | i | i | i | i | nt | nt
Cc1nnc(SCC2=C(C(=O)O)N3C(=O)C(NC(=O)c4cccc(F)c4F)C3SC2)s1 (stereo not drawn) | 16µM | 32µM | ? | nt | i | 27
CN(C)S(=O)(=O)c1ccc2c(c1)N(CC(=O)N1CCN(c3ccccc3F)CC1)CCS2 | i | i | i | i | i | nt
Cc1ccc(C(c2ccc(C)o2)c2cccc([N+](=O)[O-])c2O)o1 | ? | 17.8µM | ? | i | ? | 84.9
Cc1ccc(CCNC(=O)c2c[nH]c3ccc(S(=O)(=O)Nc4ccc(C)cc4C)cc3c2=O)cc1 | ? | 50µM | i | nt | ? | ?
CCN(C(=O)c1nn(-c2ccc(OC)c(Cl)c2)c(=O)c2c1c1ccccc1n2C)c1cc(OC)ccc1OC | i | i | i | i | i | nt
Cc1oc2ccc(O)c(CN3CCCC3)c2c1C(=O)Nc1cccc(Cl)c1C | i | i | i | i | i | nt
CCc1cccc(NC(=O)Cn2c(=O)n3nc(-c4cccc(F)c4)nc3c3ccccc32)c1 | i | i | i | i | i | nt
CC(C)CCNC(=O)c1ccc2c(c1)N(Cc1ccccc1F)C(=O)c1ccccc1S2(=O)=O | i | i | i | i | i | nt
COc1ccc(CSc2nncn2N)cc1Br | i | i | i | i | i | nt
COc1ccc(Cl)cc1NC(=O)c1cc2ccc3ccc(C)[nH]c3c2n1 | i | i | i | i | i | nt
O=C(N/N=C/c1cccs1)c1ccccn1 | i | i | i | i | i | nt
